What all share (assay): PBM; 200 nM protein, PBS
Details in all cases: dsDNA, one strand shown

The target of test [1] is T1, NKX2-6 (Homo sapiens, UniProt A6NCS4 118-204).
T1 sequence: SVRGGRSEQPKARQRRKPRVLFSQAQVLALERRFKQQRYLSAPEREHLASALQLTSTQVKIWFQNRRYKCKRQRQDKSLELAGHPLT

For test [2], the target named is T2, NKX2-6 (Homo sapiens, UniProt A6NCS4 118-204, F151L).
T2 sequence: T1 sequence with F34L

Test [3] deals with T3, PAX4 (Homo sapiens, UniProt O43316 9-242, R200Q).
T3 sequence: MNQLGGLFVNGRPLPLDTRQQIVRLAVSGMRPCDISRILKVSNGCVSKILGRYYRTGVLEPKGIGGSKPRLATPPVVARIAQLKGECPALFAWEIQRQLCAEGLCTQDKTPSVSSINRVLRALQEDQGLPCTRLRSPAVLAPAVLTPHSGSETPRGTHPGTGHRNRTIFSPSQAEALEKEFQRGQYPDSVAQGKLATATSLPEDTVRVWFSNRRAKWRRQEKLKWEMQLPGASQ

Test [4] addresses T4, PAX4 (Homo sapiens, UniProt O43316 9-242, F177Y).
T4 sequence: T3 sequence with F169Y, Q192R

Test [5] has as its target NKX3-2 (Homo sapiens, UniProt P78367 192-278, P234S).
In test [6] the target is NKX3-2 (Homo sapiens, UniProt P78367 192-278).
For test [7], the target named is T5, PAX4 (Homo sapiens, UniProt O43316 9-242, R227W).
T5 sequence: T3 sequence with Q192R, R219W

The target in a further test is PITX2 (Homo sapiens, UniProt Q99697 72-157).

Substitutions are numbered along the chain they refer to.

This is an account of results in PMC11006913.

Chain of NKX3-2 (Homo sapiens, UniProt P78367 192-278, P234S) (P78367 192-278 P234S): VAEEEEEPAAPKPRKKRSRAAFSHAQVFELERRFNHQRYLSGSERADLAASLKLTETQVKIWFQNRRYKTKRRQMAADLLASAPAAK
Chain of NKX3-2 (Homo sapiens, UniProt P78367 192-278) (P78367 192-278): as the sequence (P78367 192-278 P234S) above, with S43P counted along it

Regarding CCGGGTCC, the binding signal was 9.7 upbm affinity estimate (log intensity, higher = more binding, comparable within an allelic series) in the test with NKX2-6 [1] and 9.17 upbm affinity estimate (log intensity, higher = more binding, comparable within an allelic series) in the test with NKX2-6 [2].
On to GCATCGGC, for which the binding signal in the test with NKX2-6 [1] was 9.23 upbm affinity estimate (log intensity, higher = more binding, comparable within an allelic series); in the test with NKX2-6 [2], 9.43 upbm affinity estimate (log intensity, higher = more binding, comparable within an allelic series).
As for CAGGGACG, the binding signal in the test with NKX2-6 [1] was 9.36 upbm affinity estimate (log intensity, higher = more binding, comparable within an allelic series); with NKX2-6 [2], 9.43 upbm affinity estimate (log intensity, higher = more binding, comparable within an allelic series).
CACCGCGC: the binding signal was 8.99 upbm affinity estimate (log intensity, higher = more binding, comparable within an allelic series) in the test with NKX2-6 [1] and 9.25 upbm affinity estimate (log intensity, higher = more binding, comparable within an allelic series) with NKX2-6 [2].
On to CCCGGAAA, for which the binding signal was 9.48 upbm affinity estimate (log intensity, higher = more binding, comparable within an allelic series) in the test with NKX2-6 [1] and 9.48 upbm affinity estimate (log intensity, higher = more binding, comparable within an allelic series) in the test with NKX2-6 [2].
Take GCTATTGA: the binding signal was 11.7 upbm affinity estimate (log intensity, higher = more binding, comparable within an allelic series) with NKX2-6 [1] and 9.84 upbm affinity estimate (log intensity, higher = more binding, comparable within an allelic series) with NKX2-6 [2].
On to CAGCTCAG, for which the binding signal with NKX2-6 [1] is 9.47 upbm affinity estimate (log intensity, higher = more binding, comparable within an allelic series); with NKX2-6 [2], 9.39 upbm affinity estimate (log intensity, higher = more binding, comparable within an allelic series).
Turning to CCACAGCG, the binding signal with NKX2-6 [1] is 8.94 upbm affinity estimate (log intensity, higher = more binding, comparable within an allelic series); in the test with NKX2-6 [2] it was 9.3 upbm affinity estimate (log intensity, higher = more binding, comparable within an allelic series).
As for TAAGAAGA, the binding signal with NKX2-6 [1] was 11.5 upbm affinity estimate (log intensity, higher = more binding, comparable within an allelic series); with NKX2-6 [2], 9.88 upbm affinity estimate (log intensity, higher = more binding, comparable within an allelic series).
Consider CCAAGGCA, for which the binding signal is 9.52 upbm affinity estimate (log intensity, higher = more binding, comparable within an allelic series) in the test with NKX2-6 [1] and 9.42 upbm affinity estimate (log intensity, higher = more binding, comparable within an allelic series) with NKX2-6 [2].
Take GGCGTTAC: the binding signal with NKX2-6 [1] is 9.36 upbm affinity estimate (log intensity, higher = more binding, comparable within an allelic series); in the test with NKX2-6 [2] it was 9.53 upbm affinity estimate (log intensity, higher = more binding, comparable within an allelic series).
For GCCGATCC, the binding signal is 9.45 upbm affinity estimate (log intensity, higher = more binding, comparable within an allelic series) with NKX2-6 [1] and 9.3 upbm affinity estimate (log intensity, higher = more binding, comparable within an allelic series) with NKX2-6 [2].
Take CGGCGGCC: the binding signal in the test with NKX2-6 [1] is 9.64 upbm affinity estimate (log intensity, higher = more binding, comparable within an allelic series); with NKX2-6 [2], 9.33 upbm affinity estimate (log intensity, higher = more binding, comparable within an allelic series).
With GTAAATTA, the binding signal in the test with PAX4 [3] is 11.9 upbm affinity estimate (log intensity, higher = more binding, comparable within an allelic series); with PAX4 [4], 11 upbm affinity estimate (log intensity, higher = more binding, comparable within an allelic series).
Regarding GACCACTC, the binding signal is 12.3 upbm affinity estimate (log intensity, higher = more binding, comparable within an allelic series) with NKX2-6 [1] and 9.92 upbm affinity estimate (log intensity, higher = more binding, comparable within an allelic series) with NKX2-6 [2].
In the case of ACACCCGT, the binding signal in the test with NKX2-6 [1] was 8.98 upbm affinity estimate (log intensity, higher = more binding, comparable within an allelic series); with NKX2-6 [2] it was 9.33 upbm affinity estimate (log intensity, higher = more binding, comparable within an allelic series).
For the sequence CACACGGA, the binding signal was 9.29 upbm affinity estimate (log intensity, higher = more binding, comparable within an allelic series) with NKX2-6 [1] and 9.43 upbm affinity estimate (log intensity, higher = more binding, comparable within an allelic series) with NKX2-6 [2].
Consider AGTTGCTG, for which the binding signal with NKX2-6 [1] is 9.45 upbm affinity estimate (log intensity, higher = more binding, comparable within an allelic series); in the test with NKX2-6 [2] it was 9.39 upbm affinity estimate (log intensity, higher = more binding, comparable within an allelic series); with NKX3-2 [5], 10.7 upbm affinity estimate (log intensity, higher = more binding, comparable within an allelic series); with NKX3-2 [6], 10.6 upbm affinity estimate (log intensity, higher = more binding, comparable within an allelic series).
Take GAAATTAA: the binding signal was 11.9 upbm affinity estimate (log intensity, higher = more binding, comparable within an allelic series) in the test with PAX4 [3]; 10.9 upbm affinity estimate (log intensity, higher = more binding, comparable within an allelic series) with PAX4 [4]; 10.9 upbm affinity estimate (log intensity, higher = more binding, comparable within an allelic series) with PAX4 [7].
CGGGACGC: the binding signal with NKX2-6 [1] was 9.53 upbm affinity estimate (log intensity, higher = more binding, comparable within an allelic series); with NKX2-6 [2] it was 9.25 upbm affinity estimate (log intensity, higher = more binding, comparable within an allelic series).
With CGGGGGCC, the binding signal was 9.04 upbm affinity estimate (log intensity, higher = more binding, comparable within an allelic series) in the test with NKX2-6 [1] and 9.04 upbm affinity estimate (log intensity, higher = more binding, comparable within an allelic series) with NKX2-6 [2].
With CAGACGGG, the binding signal with NKX2-6 [1] is 9.56 upbm affinity estimate (log intensity, higher = more binding, comparable within an allelic series); with NKX2-6 [2] it was 9.37 upbm affinity estimate (log intensity, higher = more binding, comparable within an allelic series).
Consider CTCTCATC, for which the binding signal in the test with NKX2-6 [1] was 11.6 upbm affinity estimate (log intensity, higher = more binding, comparable within an allelic series); with NKX2-6 [2], 9.79 upbm affinity estimate (log intensity, higher = more binding, comparable within an allelic series); with NKX3-2 [5], 11.7 upbm affinity estimate (log intensity, higher = more binding, comparable within an allelic series); with NKX3-2 [6], 11.9 upbm affinity estimate (log intensity, higher = more binding, comparable within an allelic series).
Consider GCTCCACC, for which the binding signal with PITX2 is 7.66 upbm affinity estimate (log intensity, higher = more binding, comparable within an allelic series).
On to GCTAAGTA, for which the binding signal is 12.9 upbm affinity estimate (log intensity, higher = more binding, comparable within an allelic series) in the test with NKX2-6 [1] and 10.4 upbm affinity estimate (log intensity, higher = more binding, comparable within an allelic series) with NKX2-6 [2].
For GATACTTA, the binding signal with NKX2-6 [1] was 13.3 upbm affinity estimate (log intensity, higher = more binding, comparable within an allelic series); with NKX2-6 [2], 10.5 upbm affinity estimate (log intensity, higher = more binding, comparable within an allelic series).
As for CAGACTAG, the binding signal in the test with NKX2-6 [1] was 9.38 upbm affinity estimate (log intensity, higher = more binding, comparable within an allelic series); with NKX2-6 [2], 9.36 upbm affinity estimate (log intensity, higher = more binding, comparable within an allelic series).
For AGCTGCAG, the binding signal in the test with NKX2-6 [1] was 9.32 upbm affinity estimate (log intensity, higher = more binding, comparable within an allelic series); with NKX2-6 [2], 9.44 upbm affinity estimate (log intensity, higher = more binding, comparable within an allelic series).
Take GCCCGCGC: the binding signal in the test with NKX2-6 [1] is 9.29 upbm affinity estimate (log intensity, higher = more binding, comparable within an allelic series); with NKX2-6 [2], 9.27 upbm affinity estimate (log intensity, higher = more binding, comparable within an allelic series).
